Experimental findings from the supplement of paper PMC13380429 are described below.

The subject of assay [1] is Vero E6 infected with SARS-CoV-2. In words: morphology score (similarity to uninfected cells); higher = more like uninfected cells. Particulars: 24 h.
Assay [2] has the same test system. In words: SARS-CoV-2 infection rate relative to infected DMSO; higher = more infection, active = 60 or less. Particulars: 24 h.

In assay [1], `Cc1cc2c(N3CCCC3)nc(N3CCCC3)nc2n1C` (10 µM) came in with a morphology score of 0.452. Moreover, in assay [2], the SARS-CoV-2 infection rate was 75% (inactive).
`C[C@@H](c1nc(-c2ccc(C#N)cc2)cs1)[C@](O)(Cn1cncn1)c1ccc(F)cc1F` [ravuconazole] (10 µM) yielded a morphology score in assay [1] of 0.0292. The SARS-CoV-2 infection rate in assay [2] was 107% (inactive).
Take `CCCc1ccc(C(=O)O)cc1` [4-propylbenzoic-acid] (10 µM): the morphology score in assay [1] is 0.187. Also, in assay [2], the SARS-CoV-2 infection rate was 95% (inactive).
In the case of `O=C(NCCCN1CCOCC1)c1cnn2c(-c3ccccc3)cc(-c3ccccc3)nc12` [reversan] (10 µM), in assay [1], the morphology score amounted to 0.226. Also, the SARS-CoV-2 infection rate in assay [2] was 98% (inactive).
Taken in the same sequence, the figures for `CCC(=O)c1ccc(OCC(O)CN2CCN(c3ccccc3)CC2)cc1` (configuration not stated) [centpropazine] (10 µM) were 0.0954 and 93.5% (inactive).
The like results for `O=C(O)c1c(Cl)c(Cl)c(Cl)c(Cl)c1-c1c2cc(I)c(=O)c(I)c-2oc2c(I)c(O)c(I)cc12` [rose-bengal] (0.833333 µM) were, in that order, 0.318 and 98.2% (inactive).
For the compound `O=C(NCC1CCCCN1)c1cc(OCC(F)(F)F)ccc1OCC(F)(F)F` (configuration not stated) [flecainide] (10 µM), in assay [1], the morphology score was found to be 0.193. Moreover, the SARS-CoV-2 infection rate in assay [2] was 87.5% (inactive).
The like results for `CC(=O)N[C@H](Cc1ccc2ccccc2c1)C(=O)N[C@H](Cc1ccc(Cl)cc1)C(=O)N[C@H](Cc1cccnc1)C(=O)N[C@@H](CO)C(=O)N[C@@H](Cc1ccc(O)cc1)C(=O)N[C@H](CCCNC(N)=O)C(=O)N[C@@H](CC(C)C)C(=O)N[C@@H](CCCNC(=N)N)C(=O)N1CCC[C@H]1C(=O)N[C@H](C)C(N)=O` [cetrorelix] (10 µM) were, in that order, 0.394 and 79.5% (inactive).
Taken in the same sequence, the figures for `CCc1cnc(N2CCC(c3nc(COc4ccc(-n5cnnn5)cc4)cs3)CC2)nc1` (10 µM) were 0.0438 and 97% (inactive).
The like results for `O=C(c1ccc(-c2ccc(Cl)cc2)o1)N(Cc1ccccn1)c1ccc(N2CCNCC2)cc1` (0.833333 µM) were, in that order, 0.128 and 106% (inactive).
For `CCNC(=O)c1n[nH]c(-c2cc(Cl)c(O)cc2O)c1-c1ccc(OC)cc1` (10 µM), in assay [1], the morphology score came to 0.0403. Further, the SARS-CoV-2 infection rate in assay [2] was 104% (inactive).
Taken in the same sequence, the figures for `OCc1ccc(CO)o1` [2,5-furandimethanol] (10 µM) were 0.0908 and 112% (inactive).
`Nc1ccc([As](=O)(O)O)cc1` [arsanilic-acid] (10 µM) returned a morphology score in assay [1] of -0.00345. The SARS-CoV-2 infection rate in assay [2] is 103% (inactive).
In assay [1], `CC(/C=C/C(=O)NO)=C\[C@@H](C)C(=O)c1ccc(N(C)C)cc1` [trichostatin-a] (0.833333 µM) showed a morphology score of -0.0945. Further, in assay [2], the SARS-CoV-2 infection rate was 108% (inactive).
Taken in the same sequence, the figures for `COc1ccc(-c2ccc(=N)n(CCCC(=O)O)n2)cc1` [gabazine] (10 µM) were -0.176 and 103% (inactive).
As for `Nc1ccc(O)c(C(=O)O)c1` [mesalazine] (10 µM), in assay [1], the morphology score is 0.0799. The SARS-CoV-2 infection rate in assay [2] was 93.5% (inactive).
Taken in the same sequence, the figures for `COc1cc(C(C)=O)ccc1O` [apocynin] (10 µM) were 0.331 and 97% (inactive).
Taken in the same sequence, the figures for `CCOCC(O)COc1ccc(NC(=O)CC[S+](C)C)cc1` (configuration not stated) [suplatast] (10 µM) were 0.0407 and 102% (inactive).
The like results for `COc1ccc(-c2cc(C(F)F)nn2-c2ccc(S(N)(=O)=O)cc2)cc1F` [deracoxib] (10 µM) were, in that order, 0.112 and 112% (inactive).
`Oc1ncnc2[nH]ncc12` [allopurinol] (10 µM) showed a morphology score in assay [1] of -0.0914. Also, in assay [2], the SARS-CoV-2 infection rate is 108% (inactive).
With `COc1cc(-c2ccc(=O)[nH]n2)ccc1OC(F)F` [zardaverine] (10 µM), in assay [1], the morphology score turned out to be 0.289. For the same compound, the SARS-CoV-2 infection rate in assay [2] is 83.5% (inactive).
Taken in the same sequence, the figures for `CCCCCCCCCCCCCCCC[n+]1ccn(Cc2ccccc2)c1C` (0.833333 µM) were 0.0516 and 104% (inactive).
Compound `O=C(O)/C=C/c1ccc(O)cc1` [naringeninic-acid] (10 µM) returned a morphology score in assay [1] of 0.0231. The SARS-CoV-2 infection rate in assay [2] was 102% (inactive).
The like results for `N[C@H](Cc1ccccc1)C(=O)O` [D-phenylalanine] (10 µM) were, in that order, 0.0544 and 104% (inactive).
`NC(=O)NC(=O)Cc1ccccc1` [phenacemide] (10 µM): the morphology score in assay [1] was 0.0778. The SARS-CoV-2 infection rate in assay [2] is 114% (inactive).
In assay [1], `Cc1cnc(-c2ccccc2C(C)C)nc1NCc1ccc(-n2ccnn2)cc1` (10 µM) gave a morphology score of 0.0189. For the same compound, in assay [2], the SARS-CoV-2 infection rate is 101% (inactive).
Taken in the same sequence, the figures for `C=CC(=O)Nc1cc2c(Nc3ccc(F)c(Cl)c3)ncnc2cc1OCCCN1CCOCC1` [canertinib] (10 µM) were -0.116 and 107% (inactive).
Taken in the same sequence, the figures for `CC(C)(C)[C@]1(O)CC2OC(=O)CC23C(=O)OC2OC(=O)[C@H](O)C231` (some centres not stated) [bilobalide] (10 µM) were 0.0342 and 110% (inactive).
The like results for `NC1(c2ccc(-c3nc4ccn5c(=O)[nH]nc5c4cc3-c3ccccc3)cc2)CCC1` (0.833333 µM) were, in that order, 0.255 and 106% (inactive).
The compound `Cn1cc(C(=O)c2cccc3ccccc23)cc1C(=O)O` [napirimus] (10 µM) registered a morphology score in assay [1] of 0.122. For the same compound, the SARS-CoV-2 infection rate in assay [2] is 107% (inactive).
Consider `FC(F)(F)c1cccc(C2=CCN(CCc3ccc4ccccc4c3)CC2)c1` [xaliproden] (10 µM), for which, in assay [1], the morphology score is -0.0559. Moreover, in assay [2], the SARS-CoV-2 infection rate was 108% (inactive).
